# The whole screen tested about 420,000 compounds, of which about 50,000 (12%) were called active. Another 26% or so got no clear call; they are omitted. Calls come from the whole dose curve; as a rule, active = well fitted inhibition curve with a large enough effect; inconclusive = small, poorly fitted or top-dose-only effect; inactive = flat fitted curve, though single readings scatter. This excerpt belongs to a sample that is enriched for actives.
# Assay: qHTS for Inhibitors of human tyrosyl-DNA phosphodiesterase 1 (TDP1): qHTS in cells in presence of CPT; note: nearly all actives have a fitted effect of over 55% in size
# Conditions: chicken DT40 Tdp1-/-;hTDP1 cells + 20 nM CPT, ATP luminescence, 48 h; series mostly up to 46.2 µM; activity change, negative = growth inhibition: at the top concentration
# Method in brief: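 Cell growth measured by CellTiter-Glo luminescence after a minimum 48 h, 37 C compound exposure with 20 nM CPT in Tdp1-knockout DT40 cells stably expressing hTDP1, seeded 400/well; qHTS titration format.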
# % is set by controls: 0 for no effect and ±100 for the full control effect; potency is the fitted concentration of half-maximal effect.
SMILES,"activity change, negative = growth inhibition",Potency
C/C(=N\NC(=O)CNc1cccc2ccccc12)c1ccc(Br)s1,,11.6 µM (active)
CN1CCN(/N=C/c2ccc(C#N)cc2)CC1,0.988% (inactive),
CC(=O)c1c(C)c[nH]c1C,,23.1 µM (active)
O=C(O)CCCN1C(=O)C2C3c4ccccc4C(c4ccccc43)[C@@H]2C1=O (some centres not stated),36.8% (inactive),
CN1C(=O)[C@H]2[C@@H](C3CC3)N3C(=O)CN(Cc4ccccc4)C(=O)[C@@]3(C)[C@H]2C1=O,28.2% (inactive),
Nc1c(-c2cccc(Cl)c2)cnn1-c1cccc([N+](=O)[O-])c1,-19.7% (inactive),
CC(NC(=O)Nc1ccc2c(c1)OCO2)c1ccncc1 (configuration not stated),12.1% (inactive),
CC(NC(=O)CC1SC(N)=NC1=O)c1ccccc1 (configuration not stated),-7.27% (inactive),
C=CCNC(=O)CC12CC3CC(C1)CC(CC(=O)NCC=C)(C3)C2,1.95% (inactive),
Cc1ccc(S(=O)(=O)N(C)C)cc1NC(=O)C1Cc2ccccc2CN1C(=O)c1ccco1 (configuration not stated),-0.982% (inactive),
CCCCN(CC)CCCNC(=O)Cn1ncc2c([nH]c3ccc(C)cc32)c1=O,-20% (inactive),
CCOc1cc(/C=N/NC(=O)c2cccc(S(=O)(=O)N3CCOCC3)c2)ccc1OCC(=O)N(C)C,0.118% (inactive),
O=C1CSC(c2ccc(Cl)cc2)N1 (configuration not stated),-5.3% (inactive),
Cc1nc2ccccc2c(=O)n1NC(=O)c1ccccc1,-10.5% (inactive),
CCc1nnc(NC(=O)CCCSc2nc3ccccc3[nH]2)s1,10.8% (inactive),
CCCCN(CC(=O)NC(C)(C)C)C(=O)C(=O)Nc1ccc2c(c1)OCCO2,1.35% (inactive),
COCCCNC(=S)N(Cc1ccccc1)Cc1ccc(F)cc1,-7.85% (inactive),
Cc1cc(=O)oc2cc(NC(=O)C(C)Oc3ccccc3)ccc12 (configuration not stated),-3.45% (inactive),
O=C(/C=C/c1ccccc1)Oc1coc(CSc2ncccn2)cc1=O,-1.71% (inactive),

SMILES,"activity change, negative = growth inhibition",Potency
CCN(CC)S(=O)(=O)c1ccc(Cl)c(NC(=O)c2ccncc2)c1,7.34% (inactive),
S=c1[nH]nc(-c2ccccc2)n1/N=C/c1c[nH]c2ccccc12,-3.77% (inactive),
CN(C)c1ccc(S(=O)(=O)NCC(=O)NCC2CCCCC2)cc1[N+](=O)[O-],3.18% (inactive),
COc1ccc(-c2csc(Nc3ccc(O)cc3)n2)cc1,,10.3 µM (active)
O=C(CCS(=O)(=O)c1cc(Br)cc2c1N(C(=O)C1CC1)CC2)Nc1ccc(Br)cc1F,12.1% (inactive),
Cn1c2ccccc2n2c(=O)c(=O)n(CC(=O)c3ccc(F)cc3)nc12,,inactive
c1ccc(-n2cccc2)c(N2CCCCC2)c1,-16.6% (inactive),
COc1ccc(OCCCn2c(C3CC(=O)N(c4ccc(F)cc4)C3)nc3ccccc32)cc1 (configuration not stated),,18.4 µM (active)
COC(=O)C1(C)NC(c2ccc(C)cc2)C2C(=O)N(c3ccc(F)cc3)C(=O)C21 (configuration not stated),-1.12% (inactive),
O=S1(=O)CC(N2CCN(c3ccccn3)CC2)CN1Cc1ccc(F)cc1 (configuration not stated),-24.6% (inactive),
COc1ccc(CNC(=O)c2ccc(NS(=O)(=O)c3ccc4[nH]c(=O)[nH]c4c3)cc2)cc1OC,-1.98% (inactive),
Cc1ccnc(NC(=O)c2ccc(Cl)c([N+](=O)[O-])c2)c1,-10.8% (inactive),
Cc1ccc(-c2nnc3c4ccccc4c(C)nn23)cc1NC(=O)c1cccc(Br)c1,-2.49% (inactive),
COc1ccc(CNC(=O)c2ccc3oc(C(C)C)nc3c2)cc1,-27% (inactive),
C/C(Cc1ccccc1)=N\NC(=O)CNC(=O)c1cccc(Br)c1,0.991% (inactive),
CC(=O)Nc1ccc(NC(=O)CS(=O)(=O)c2cn(CC(=O)N3CCCCC3)c3ccccc23)cc1,-10.5% (inactive),
COc1cc2nc(Cl)nc(NCCO)c2cc1OC,5.96% (inactive),
O=C(CSc1ncn[nH]1)Nc1nc2c(F)c(F)c(F)cc2s1,-10.6% (inactive),
CCOc1ccc(OCc2ccc(C(=O)N(C)c3ccccc3)o2)cc1,,inactive

SMILES,"activity change, negative = growth inhibition",Potency
CC1(C)CC(=O)C(C=NCCN2CCN(C(=S)Nc3cccc(Cl)c3)CC2)=C(O)C1,0.286% (inactive),
COc1ccc(C(CNC(=O)c2cccnc2SC)N2CCOCC2)cc1 (configuration not stated),-20.3% (inactive),
CCOC(=O)C(=CNc1cccc(C)n1)C(=O)OCC,-1.85% (inactive),
COc1ccc(-c2nnc(NC(=O)CS(=O)(=O)c3ccc(Cl)cc3)o2)c(OC)c1,-27.9% (inactive),
O=C(CC1SC(N2CCOCC2)=NC1=O)Nc1ccccc1F (configuration not stated),5.5% (inactive),
O=C(N/N=C/c1ccc(O)c2ccccc12)c1cccnc1,-13.9% (inactive),
Cn1cc(S(=O)(=O)Nc2ccc(Cl)cc2Cl)c(=O)n(C)c1=O,,20.6 µM (active)
COCCNC(=O)c1ccc2c(c1)N=C(C)c1cc(C)ccc1S2,,0.517 µM (active)
COc1ccc(C(=O)NCC(=O)N/N=C/c2ccc([N+](=O)[O-])s2)cc1OC,,20.6 µM (active)
Fc1ccc(NC(=S)N2CCc3[nH]c4ccccc4c3C2)cc1,-0.771% (inactive),
O=C(NC(c1ccccc1)c1ccccc1)N1CCN(CCO)CC1,0.157% (inactive),
O=C(OCc1nc2ccccc2[nH]1)C1CCCCC1,-15.7% (inactive),
COc1ccc2nc(N3C(=O)C(O)=C(C(=O)c4ccco4)C3c3ccco3)sc2c1 (configuration not stated),2.99% (inactive),
CN(C)S(=O)(=O)c1ccc(Oc2ccc(S(=O)(=O)N(C)C)cc2)cc1,,16.4 µM (active)
CCOc1ccc(C(C)C)cc1S(=O)(=O)n1nc(C)cc1C,,16.4 µM (active)
COc1ccc(-c2cc(NC=O)c3ncc(-c4cccc(C(=O)N(C)C)c4)n3c2)c(OC)c1,,23.1 µM (active)
Cc1ccc(S(=O)(=O)N2CCCC2CO)cc1 (configuration not stated),-0.712% (inactive),
CCC1=NN(C(=O)Cc2ccc([N+](=O)[O-])cc2)C(O)(c2ccc(Br)cc2)C1 (configuration not stated),1.79% (inactive),
COc1ccc(OC)c(C(=O)NC2CCCc3c2cnn3-c2cc(C)cc(C)c2)c1 (configuration not stated),,29.1 µM (active)

# From PubChem BioAssay AID686979 (National Center for Advancing Translational Sciences (NCATS), 2013)
